Test results reported in PubChem BioAssay (NCI).
This is part of a sample that, as a whole, favours compounds with a hit. Of some 83,000 tested, about 20% had one in any assay.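 Percent growth is the endpoint: 0 to 100 indicates growth inhibition (40 means 60% inhibition), 0 means no net growth, and negative values indicate cell death.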 Unmarked numbers belong to inactive results. Calls of active or inactive are those of the source. The calls were made as follows: active = growth percent below 10; inactive = the rest.

test system: EKVX NSCLC; experiment: NCI-60 one-dose screen, 48 h (100 = growth as untreated, 0 = no growth, -100 = all killed); details: 10 µM unless noted

**Q.** For COc1ccc(C(O)c2cc3c(N)c(C(=O)Nc4cccc(OC)c4)sc3nc2C)cc1 (stereo unspecified), which growth is on record?
**A.** 33.8%

**Q.** With CCN(CC)S(=O)(=O)c1cccc([N+](=O)[O-])c1 as the compound, how does the growth read?
**A.** 98.7%

**Q.** For CCOC(=O)C1CC(=O)c2cc(OC)c(OC)cc2C1 (stereo unspecified), which growth is on record?
**A.** 114%

**Q.** With c1ccc(CCSc2ncnc3nc[nH]c23)cc1 as the compound, how does the growth read?
**A.** 73.4%

**Q.** O=S(=O)(NCCCNc1nccc(-c2c(-c3ccccc3)nc3occn23)n1)c1ccc(Cl)cc1 was tested. Which growth did it give?
**A.** 89.1%

**Q.** With Cc1nc2sc(C(=O)Nc3ccccc3)c(N)c2cc1C(=O)c1ccc(C(F)(F)F)cc1 as the compound, how does the growth read?
**A.** 79.3%

**Q.** How did the growth turn out when Nc1ncc(C#Cc2cncc(NC(=O)c3cccc(C(F)(F)F)c3)c2)c2cccnc12 was run?
**A.** 81.6%

**Q.** Which growth does the source give for CCCCCCCCCCCCCCCC(=O)OC[C@@]1(O)C[C@@]23CC[C@@H]4C(C)(C)CCC[C@@]4(C)[C@@H]2CC[C@H]1C3 here?
**A.** 109%

**Q.** With CC1(C)CN(c2cnc(C(=O)Nc3cc(F)cc4cccnc34)cn2)CCN1 as the compound, how does the growth read?
**A.** 73%

**Q.** How did the growth turn out when O=S(=O)(NCCCNc1nccc(-c2c(-c3ccc(F)c(O)c3)nc3sccn23)n1)c1ccc(F)cc1 was run?
**A.** 30.6%

**Q.** Which growth does the source give for CC1(C)CN(Cc2ccccc2)CCN1Cc1ccccc1 here?
**A.** 106%

**Q.** For COc1ccc(Cn2nc(-c3ccccc3)c3c2CCc2cnoc2-3)cc1, which growth is on record?
**A.** 65.9%

**Q.** How did the growth turn out when O=C(Nc1ccc2ncnc(Nc3ccc(Oc4cccc(F)c4)c(Cl)c3)c2c1)c1ccc(CN2CCOCC2)cc1 was run?
**A.** 30.4%

**Q.** For O=C1/C(=C/c2ccc(O)cc2)COc2ccc(-c3ccccc3)cc21, which growth is on record?
**A.** 105%

**Q.** With CCCCc1ccc(Nc2nnc(SCC(=O)NC(=O)NCC)s2)cc1 as the compound, how does the growth read?
**A.** 110%

**Q.** Fc1ccccc1CSc1ncnc2nc[nH]c12 was tested. Which growth did it give?
**A.** 113%

**Q.** Which growth does the source give for COc1ccc(-c2cnnc3c(-c4cccc(C(F)(F)F)c4)cnn23)cc1 here?
**A.** 30.6%

**Q.** CC(=O)Nc1ccc(C(=O)Nc2cc(-c3ccccc3)ccc2N)cc1 was tested. Which growth did it give?
**A.** 71.4%

**Q.** How did the growth turn out when Cc1ccc(C2CC(c3cccc(Nc4ccncc4)c3)=NN2c2ccc(Cl)cc2)cc1 (stereo unspecified) was run?
**A.** -85.1% (active)

**Q.** Which growth does the source give for CC(C)[N+](C)(CCOC(COc1ccccc1)COc1ccccc1)C(C)C here?
**A.** 79.1%

**Q.** For FC(F)(F)c1cccc(Oc2ccc(Nc3ncnc4ccc(OCCCN5CCOCC5)cc34)cc2Cl)c1, which growth is on record?
**A.** 32.7%

**Q.** COc1ccc(/C=C2\COc3ccc(-c4ccccc4)cc3C2=O)cc1O was tested. Which growth did it give?
**A.** 105%

**Q.** Cc1ccccc1-c1cc(Cc2ccc(F)cc2)c(=O)[nH]n1 was tested. Which growth did it give?
**A.** 81.8%

**Q.** Which growth does the source give for CC(=O)N1N=C(c2cccc(Nc3ccncc3)c2)CC1c1ccccc1 (stereo unspecified) here?
**A.** 83.9%

**Q.** How did the growth turn out when COc1cccc(/C=C2\COc3ccc(-c4ccccc4)cc3C2=O)c1 was run?
**A.** 99.9%

**Q.** O=C1NC(=S)NC(=O)C1=Cc1cccc(C=C2C(=O)NC(=S)NC2=O)c1 was tested. Which growth did it give?
**A.** 99.9%

**Q.** How did the growth turn out when Cc1ccc(/C=C/C(=O)c2ccc(N)cc2)c(C)c1 was run?
**A.** 109%

**Q.** How did the growth turn out when FC(F)(F)Oc1cccc(-c2cc(NCCCCCCNc3cc(-c4cccc(OC(F)(F)F)c4)nc4ccc(N5CCCC5)cc34)c3cc(N4CCCC4)ccc3n2)c1 was run?
**A.** -54.4% (active)

**Q.** For CS(=O)(=O)c1ccc(-c2cc3c(oc2=O)-c2ccccc2OC3O)cc1 (stereo unspecified), which growth is on record?
**A.** 98.4%

**Q.** For O=C1c2cccnc2C(=O)c2nc3cc(N4CCN(C5CC5)CC4)ccc3nc21, which growth is on record?
**A.** 27.4%

**Q.** For CN1CCN(CCCOc2ccc3ncnc(Nc4ccc(Oc5cccc(C(F)(F)F)c5)c(Cl)c4)c3c2)CC1, which growth is on record?
**A.** 36.6%

**Q.** Which growth does the source give for COc1cc(/C=N/NC(=O)c2ccccc2Nc2cccc(C(F)(F)F)c2)ccc1O here?
**A.** 79.5%

**Q.** COc1ccc(/C=C/C(=O)c2ccc(Nc3ncnc4ccccc34)cc2)cc1OC was tested. Which growth did it give?
**A.** 78.3%

**Q.** Which growth does the source give for COc1cc(C2CC(c3cccc(Nc4ccncc4)c3)=NN2c2ccccc2)cc(OC)c1OC (stereo unspecified) here?
**A.** 71.2%

**Q.** How did the growth turn out when COc1cccc(CCC(=O)c2cc3c(N)c(C(=O)Nc4cccc(Cl)c4C)sc3nc2C)c1 was run?
**A.** 36.2%

**Q.** For COc1ccc(-c2nc(N/N=C/c3ccco3)nc(N3CCOCC3)c2C#N)cc1, which growth is on record?
**A.** 82.3%

**Q.** For COc1ccc(C(=O)c2cc3c(N)c(C(=O)Nc4cccc5ccccc45)sc3nc2C)cc1, which growth is on record?
**A.** 36%

**Q.** Which growth does the source give for C#CCn1cc(C=C2C(=O)NC(=S)NC2=O)c2cc(Cl)ccc21 here?
**A.** 67.2%

test system: SN12C renal; experiment: as above; details: 10 µM unless noted

**Q.** How did the growth turn out when COc1ccc(C(O)c2cc3c(N)c(C(=O)Nc4cccc(OC)c4)sc3nc2C)cc1 (stereo unspecified) was run?
**A.** 23.6%

**Q.** CCN(CC)S(=O)(=O)c1cccc([N+](=O)[O-])c1 was tested. Which growth did it give?
**A.** 100%

**Q.** Which growth does the source give for CCOC(=O)C1CC(=O)c2cc(OC)c(OC)cc2C1 (stereo unspecified) here?
**A.** 100%

**Q.** With c1ccc(CCSc2ncnc3nc[nH]c23)cc1 as the compound, how does the growth read?
**A.** 86.5%

**Q.** With O=S(=O)(NCCCNc1nccc(-c2c(-c3ccccc3)nc3occn23)n1)c1ccc(Cl)cc1 as the compound, how does the growth read?
**A.** 68.2%

**Q.** How did the growth turn out when Cc1nc2sc(C(=O)Nc3ccccc3)c(N)c2cc1C(=O)c1ccc(C(F)(F)F)cc1 was run?
**A.** 99.6%

**Q.** With Nc1ncc(C#Cc2cncc(NC(=O)c3cccc(C(F)(F)F)c3)c2)c2cccnc12 as the compound, how does the growth read?
**A.** 50.4%

**Q.** Which growth does the source give for CCCCCCCCCCCCCCCC(=O)OC[C@@]1(O)C[C@@]23CC[C@@H]4C(C)(C)CCC[C@@]4(C)[C@@H]2CC[C@H]1C3 here?
**A.** 93.6%

**Q.** Which growth does the source give for CC1(C)CN(c2cnc(C(=O)Nc3cc(F)cc4cccnc34)cn2)CCN1 here?
**A.** 72.1%

**Q.** For O=S(=O)(NCCCNc1nccc(-c2c(-c3ccc(F)c(O)c3)nc3sccn23)n1)c1ccc(F)cc1, which growth is on record?
**A.** 4.8% (active)

**Q.** Which growth does the source give for CC1(C)CN(Cc2ccccc2)CCN1Cc1ccccc1 here?
**A.** 96.1%

**Q.** With COc1ccc(Cn2nc(-c3ccccc3)c3c2CCc2cnoc2-3)cc1 as the compound, how does the growth read?
**A.** 76.8%

**Q.** Which growth does the source give for O=C(Nc1ccc2ncnc(Nc3ccc(Oc4cccc(F)c4)c(Cl)c3)c2c1)c1ccc(CN2CCOCC2)cc1 here?
**A.** 39%

**Q.** For O=C1/C(=C/c2ccc(O)cc2)COc2ccc(-c3ccccc3)cc21, which growth is on record?
**A.** 76.2%

**Q.** How did the growth turn out when CCCCc1ccc(Nc2nnc(SCC(=O)NC(=O)NCC)s2)cc1 was run?
**A.** 97%

**Q.** Fc1ccccc1CSc1ncnc2nc[nH]c12 was tested. Which growth did it give?
**A.** 101%

**Q.** For COc1ccc(-c2cnnc3c(-c4cccc(C(F)(F)F)c4)cnn23)cc1, which growth is on record?
**A.** 49.8%

**Q.** How did the growth turn out when CC(=O)Nc1ccc(C(=O)Nc2cc(-c3ccccc3)ccc2N)cc1 was run?
**A.** 84.2%

**Q.** Cc1ccc(C2CC(c3cccc(Nc4ccncc4)c3)=NN2c2ccc(Cl)cc2)cc1 (stereo unspecified) was tested. Which growth did it give?
**A.** -95.8% (active)

**Q.** How did the growth turn out when CC(C)[N+](C)(CCOC(COc1ccccc1)COc1ccccc1)C(C)C was run?
**A.** 64.8%

**Q.** FC(F)(F)c1cccc(Oc2ccc(Nc3ncnc4ccc(OCCCN5CCOCC5)cc34)cc2Cl)c1 was tested. Which growth did it give?
**A.** 39.6%

**Q.** With COc1ccc(/C=C2\COc3ccc(-c4ccccc4)cc3C2=O)cc1O as the compound, how does the growth read?
**A.** 30.8%

**Q.** With Cc1ccccc1-c1cc(Cc2ccc(F)cc2)c(=O)[nH]n1 as the compound, how does the growth read?
**A.** 148%

**Q.** How did the growth turn out when CC(=O)N1N=C(c2cccc(Nc3ccncc3)c2)CC1c1ccccc1 (stereo unspecified) was run?
**A.** 81.7%

**Q.** For COc1cccc(/C=C2\COc3ccc(-c4ccccc4)cc3C2=O)c1, which growth is on record?
**A.** 31.4%

**Q.** With O=C1NC(=S)NC(=O)C1=Cc1cccc(C=C2C(=O)NC(=S)NC2=O)c1 as the compound, how does the growth read?
**A.** 95.3%

**Q.** Which growth does the source give for Cc1ccc(/C=C/C(=O)c2ccc(N)cc2)c(C)c1 here?
**A.** 4.51% (active)

**Q.** With FC(F)(F)Oc1cccc(-c2cc(NCCCCCCNc3cc(-c4cccc(OC(F)(F)F)c4)nc4ccc(N5CCCC5)cc34)c3cc(N4CCCC4)ccc3n2)c1 as the compound, how does the growth read?
**A.** -81.4% (active)

**Q.** How did the growth turn out when CS(=O)(=O)c1ccc(-c2cc3c(oc2=O)-c2ccccc2OC3O)cc1 (stereo unspecified) was run?
**A.** 104%

**Q.** With O=C1c2cccnc2C(=O)c2nc3cc(N4CCN(C5CC5)CC4)ccc3nc21 as the compound, how does the growth read?
**A.** -94.7% (active)

**Q.** With CN1CCN(CCCOc2ccc3ncnc(Nc4ccc(Oc5cccc(C(F)(F)F)c5)c(Cl)c4)c3c2)CC1 as the compound, how does the growth read?
**A.** 27.1%

**Q.** COc1cc(/C=N/NC(=O)c2ccccc2Nc2cccc(C(F)(F)F)c2)ccc1O was tested. Which growth did it give?
**A.** 96.5%

**Q.** Which growth does the source give for COc1ccc(/C=C/C(=O)c2ccc(Nc3ncnc4ccccc34)cc2)cc1OC here?
**A.** 88.5%

**Q.** COc1cc(C2CC(c3cccc(Nc4ccncc4)c3)=NN2c2ccccc2)cc(OC)c1OC (stereo unspecified) was tested. Which growth did it give?
**A.** 62.5%

**Q.** Which growth does the source give for COc1cccc(CCC(=O)c2cc3c(N)c(C(=O)Nc4cccc(Cl)c4C)sc3nc2C)c1 here?
**A.** 36%

**Q.** How did the growth turn out when COc1ccc(-c2nc(N/N=C/c3ccco3)nc(N3CCOCC3)c2C#N)cc1 was run?
**A.** 80.2%

**Q.** How did the growth turn out when COc1ccc(C(=O)c2cc3c(N)c(C(=O)Nc4cccc5ccccc45)sc3nc2C)cc1 was run?
**A.** 22.5%

**Q.** With C#CCn1cc(C=C2C(=O)NC(=S)NC2=O)c2cc(Cl)ccc21 as the compound, how does the growth read?
**A.** -34.9% (active)
